# Experimental data from the supplement of paper PMC8253809.
# Values joined by “and” are separate entries in the source; they are usually repeats but may differ in a detail not shown here. Equal values may be shown once.
# What was measured:
# Experiment in all cases: growth inhibition (% activity, log2 RLU normalised to DMSO / staurosporine); higher = more growth inhibition
# Conditions in all cases: 33 µM
# DIPGX29 = system: DIPGX29 (H3.3 K27M diffuse intrinsic pontine glioma line)
# Method in brief: (§1)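 In triplicate, pHGG cell lines and H9-derived neural stem cells were treated for 7 days at 37 °C, 5% CO2 with approved drugs at a single final concentration of about 33 μM, added by pin tool. CellTiter-Glo luminescence, after log2 transformation, was normalised on each plate to % activity between solvent and positive control wells. Growth inhibition is reported as the median across replicates.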
# DIPGX37 = system: DIPGX37 (H3.3 K27M diffuse intrinsic pontine glioma line)
# Method in brief: as §1
# DIPGX7 = system: DIPGX7 (H3.3 K27M diffuse intrinsic pontine glioma line)
# Method in brief: as §1
# DIPGX9 = system: DIPGX9 (diffuse intrinsic pontine glioma line)
# Method in brief: as §1
# HGGX39 = system: HGGX39 (paediatric high-grade glioma line)
# Method in brief: as §1
# HGGX6 = system: HGGX6 (H3.3 G34R paediatric high-grade glioma line)
# Method in brief: as §1
# HNSC = system: HNSC
# Method in brief: as §1
# SUDIPGIV = system: SUDIPGIV (diffuse intrinsic pontine glioma line)
# Method in brief: as §1
# SUDIPGVI = system: SUDIPGVI (diffuse intrinsic pontine glioma line)
# Method in brief: as §1
# SUDIPGXIII = system: SUDIPGXIII (diffuse intrinsic pontine glioma line)
# Method in brief: as §1
SMILES,growth inhibition (DIPGX29),growth inhibition (DIPGX37),growth inhibition (DIPGX7),growth inhibition (DIPGX9),growth inhibition (HGGX39),growth inhibition (HGGX6),growth inhibition (HNSC),growth inhibition (SUDIPGIV),growth inhibition (SUDIPGVI),growth inhibition (SUDIPGXIII)
CCCCc1nc(Cl)c(CO)n1Cc1ccc(-c2ccccc2-c2nnn[nH]2)cc1,1.53%,-1.24%,-0.599%,0.985%,0.264%,1.5%,2.21%,0.0281%,1.16%,0.404%
CN(C)C(=O)C(CCN1CCC(O)(c2ccc(Cl)cc2)CC1)(c1ccccc1)c1ccccc1,11.2%,3.96%,9.47%,0.4%,13.9%,9.1%,81.6%,7.8%,3.43%,9.15%
COc1nc(N)nc2c1ncn2[C@@H]1O[C@H](CO)[C@@H](O)[C@@H]1O,-0.0296%,-1.39%,-1.6%,1.18%,2.74%,1%,-1.01%,0.63%,0.545%,-2.52%
COc1cc2nc(N3CCN(C(=O)c4ccco4)CC3)nc(N)c2cc1OC,7.72%,-2.22%,1.17%,3.48%,-0.781%,18.9%,-0.602%,-3.54%,-4.38%,-1.72%
Clc1ccc2nsnc2c1NC1=NCCN1,-1.22%,-2.25%,-1.44%,-1.35%,-0.915%,-1.61%,-2.35%,-2.55%,-2.56%,-1.44%
C#CCC(Cc1cnc2nc(N)nc(N)c2n1)c1ccc(C(=O)N[C@@H](CCC(=O)O)C(=O)O)cc1 (stereo not given in full),10.7%,6.3%,25%,9.98%,22.8%,24%,56.1%,16.5%,17.6%,13%
CCOc1ccc2nc3cc(N)ccc3c(N)c2c1,-0.121%,2.61%,2.68%,3.22%,-1.26%,1.77%,2.09%,1.88%,-0.000958%,1.33%
O=C1c2ccccc2C(=O)C1c1ccccc1,-0.501%,-1.03%,-0.877%,-0.146%,1.52%,0.118%,-1.43%,0.701%,0.683%,0.357%
COc1cc(C(C)=O)ccc1OCCCN1CCC(c2noc3cc(F)ccc23)CC1,1.79%,0.322%,12.7%,0.361%,4.35%,0.871%,0.367%,2.3%,-12.2%,4.02%
CCC1(c2ccccc2)C(=O)NCNC1=O,-1.25%,0.454%,0.246%,-0.432%,2.69%,-0.575%,3.35%,-1.41%,0.425%,0.0763%
NC(=O)c1cn(Cc2c(F)cccc2F)nn1,-1.15%,-0.27%,-2%,-1.13%,-1.24%,-1.04%,-2.69%,-1.85%,-0.117%,0.834%
O=C(O)CCCC[C@@H]1SC[C@@H]2NC(=O)N[C@@H]21,0.444%,0.747%,0.534%,1.28%,2.04%,2.52%,-1.69%,1.07%,1.25%,0.684%
CC(C(=O)O)c1ccc2c(c1)CC(=O)c1ccccc1S2 (stereo not given),1.3%,4.16%,2.06%,1.25%,2.45%,2.99%,1.66%,-1.48%,4.71%,0.56%
NC(N)=Nc1nc(CSCC/C(N)=N/S(N)(=O)=O)cs1,-1.68%,-1.77%,-1.85%,-0.682%,-0.78%,-1.75%,-0.722%,-1.56%,-8.72%,-0.00988%
CN1[C@@H]2CC[C@H]1CC(OC(=O)c1c[nH]c3ccccc13)C2 (stereo not given in full),4.79%,5.76%,6.41%,23.4%,7.53%,1.59%,58.8%,9.21%,1.15%,0.619%
CC1(C)Cc2c(-c3ccccc3)c(-c3ccc(Cl)cc3)c(CC(=O)O)n2C1,1.89%,3.9%,3.38%,1.48%,2.51%,-0.994%,8.73%,1.41%,1.99%,1.12%
Cc1ccc(C(=O)c2cc(O)c(O)c([N+](=O)[O-])c2)cc1,-4.7%,-1.02%,-1.81%,-2.4%,-1.44%,-3.36%,0.397%,-4.56%,-2.71%,1.37%
CN1CCCCC1CCN1c2ccccc2Sc2ccc([S+](C)[O-])cc21 (stereo not given),-1.62%,1.07%,-1.12%,-0.108%,-0.329%,-0.926%,1.22%,-1.02%,-0.796%,1.03%
Nc1nc2[nH]cc(CCc3ccc(C(=O)N[C@@H](CCC(=O)O)C(=O)O)cc3)c2c(=O)[nH]1,1.3%,1.02%,2.83%,0.403%,-0.372%,-2.22%,-0.517%,2.12%,-1.22%,1.32%
CCC(C)(C)C(=O)O[C@H]1C[C@@H](C)C=C2C=C[C@H](C)[C@H](CC[C@@H]3C[C@@H](O)CC(=O)O3)[C@H]21,6.91%,-7.26%,9.48%,1.4%,15.7%,11.3%,60.4%,19%,-11.4%,3.91%
CN1C(CCl)Nc2cc(Cl)c(S(N)(=O)=O)cc2S1(=O)=O (stereo not given),1.82%,1.82%,1.38%,0.87%,2.55%,3.08%,1.19%,0.139%,1.21%,-13.7%

SMILES,growth inhibition (DIPGX29),growth inhibition (DIPGX37),growth inhibition (DIPGX7),growth inhibition (DIPGX9),growth inhibition (HGGX39),growth inhibition (HGGX6),growth inhibition (HNSC),growth inhibition (SUDIPGIV),growth inhibition (SUDIPGVI),growth inhibition (SUDIPGXIII)
CN(C(=O)CN(CCO)CC(=O)N(C)C(C)(C)Cc1ccccc1)C(C)(C)Cc1ccccc1,11.3%,3.37%,29%,4.47%,9.74%,2.56%,53.1%,3.05%,6.12%,10.4%
COc1ncnc(NS(=O)(=O)c2ccc(N)cc2)c1OC,0.769%,2.24%,1.07%,2.03%,0.995%,1.53%,-1.3%,-0.0587%,-0.393%,1.69%
CCCCCCCCCCCCCCCC[N+](C)(C)CCN(Cc1ccc(OC)cc1)c1ncccn1,59.2%,55.6%,57.6%,55.3%,59.2%,62%,57.8%,57.6%,56.7%,42.9%
NS(=O)(=O)c1cc2c(cc1Cl)N=CNS2(=O)=O,-2.49%,-1.85%,0.251%,-2.53%,-3.41%,-3.61%,-4.62%,-3.95%,-5.67%,0.373%
CC(NC(=O)Cc1cc(F)cc(F)c1)C(=O)NC(C(=O)OC(C)(C)C)c1ccccc1 (stereo not given),0.109%,-1.56%,0.0172%,0.631%,1.42%,1.3%,1.25%,-6.22%,-0.444%,0.458%
Cc1cc(C2CCCCC2)n(O)c(=O)c1,68.5% and 63.3%,7.69% and 8.51%,54.5% and 43.2%,68.8% and 56.5%,8.59% and 9.1%,67.5% and 63.6%,81.5% and 63.9%,13.4% and 8.52%,-4.21% and -2.85%,21.3% and 10.6%
Clc1ccc(CSC(Cn2ccnc2)c2ccc(Cl)cc2Cl)cc1 (stereo not given),3.26%,-0.102%,3.59%,1.99%,11.1%,8.31%,9.42%,16.1%,3.55%,10.8%
COc1ccc2c(c1)c(CC(=O)OCC(=O)O)c(C)n2C(=O)c1ccc(Cl)cc1,4.7%,5.04%,3.74%,5.54%,6.62%,4.04%,6.99%,-0.727%,5.09%,1.16%
C[C@@H](O)[C@H]1C(=O)N2C(C(=O)O)=C(S[C@@H]3CN[C@H](CNS(N)(=O)=O)C3)[C@H](C)[C@H]12,0.9%,-1.74%,3.79%,-0.371%,-0.0496%,-2.09%,28.8%,-1.38%,-5.58%,-1.69%
N=C(N)NCCN1CCCCCCC1,1.99%,-0.0479%,2.35%,1.9%,2.8%,1.1%,5.04%,0.15%,5%,-0.376%
CC(C)(CO)[C@@H](O)C(=O)NCCC(=O)O,-2.53%,-0.522%,-0.818%,-0.68%,-0.909%,-0.397%,-0.802%,-0.366%,-3.69%,1.65%
C[C@@](Cc1ccc(O)c(O)c1)(NN)C(=O)O,-0.229%,0.519%,-0.935%,2.31%,-0.733%,0.427%,-1.19%,0.65%,2.9%,1.25%
CCc1ccc(CCOc2ccc(CC3SC(=O)NC3=O)cc2)nc1 (stereo not given),-2.15% and 0.83%,-2.01% and 4.22%,-1.47% and 2.56%,-0.422% and 2.5%,-0.303% and 4.55%,0.514% and 3.43%,-3.49% and 4.18%,-1.64% and 1.36%,-1.48% and 2.8%,-2.58% and 1.07%
Nc1nc2[nH]cnc2c(=S)[nH]1,23.3%,12.5%,5.75%,17.2%,25%,18.7%,63.7%,42.5%,-1.02%,2.55%
CC(C)(Sc1cc(C(C)(C)C)c(O)c(C(C)(C)C)c1)Sc1cc(C(C)(C)C)c(O)c(C(C)(C)C)c1,-2%,-0.535%,-0.766%,-0.47%,-0.682%,-1.24%,1.54%,-1.38%,-2.9%,1.85%
O=C(O)CCCN1CCC(O[C@@H](c2ccc(Cl)cc2)c2ccccn2)CC1,-0.326%,0.504%,-0.839%,-1.86%,0.636%,-0.646%,-1.58%,-0.161%,0.268%,0.355%
CC(=O)[C@H]1CC[C@H]2[C@@H]3C=CC4=CC(=O)CC[C@@]4(C)[C@@H]3CC[C@]12C,-0.886%,4.22%,-0.136%,0.45%,1.86%,-2.88%,6.39%,2.11%,0.865%,-1.05%
Cc1cc(-n2c(=O)[nH]c(=O)n(C)c2=O)ccc1Oc1ccc(SC(F)(F)F)cc1,1.92%,4.99%,3.64%,1.95%,4.82%,2.18%,5.28%,2.64%,4.98%,-0.649%
CCOC(=O)C1=C(C)NC(C)=C(C(=O)OC)C1c1cccc([N+](=O)[O-])c1 (stereo not given),-2.41%,0.972%,1.75%,-2.12%,0.389%,-2.9%,37.3%,-0.292%,-8.45%,2.39%
CCCCC(=O)O[C@H]1CC[C@H]2[C@@H]3CCc4cc(O)ccc4[C@H]3CC[C@]12C,2.95%,4.39%,2.96%,8.03%,1.99%,-1.05%,72.8%,2.52%,-2.97%,1.55%
